# Source: PubChem (National Center for Advancing Translational Sciences (NCATS))
# This is a sample that favours compounds with a hit; in the whole collection about 7.3% have one here.
# Vaccinia Venus: vaccinia inhibition (Venus reporter) | Vaccinia virus Venus reporter expression, fluorescence | Potency, µM (titrated, usually from 36.5 µM), without a hit: at the highest dose activity change, negative = inhibition, most hits filed as inhibitors | actives 0.46% (n = 330,000); calls by dose curve; tested in A549 cells; also: potency is read from the fitted curve at half-maximal effect; nearly all actives have a fitted effect of over 30% in size
# FMDV inh: antivirals against foot and mouth disease virus | FMDV antiviral cell-based qHTS | Potency, µM (top dose mostly 57.9 µM), inactives show at the highest dose activity change, negative = inhibition, actives largely listed as inhibitors | actives 1.2% (n = 410,000) | AID 1159524; calls by dose curve; tested in HEK293T cells; also: read-out not given here; potency is read from the fitted curve at half-maximal effect; nearly all actives have a fitted effect of over 45% in size
# Vaccinia mCherry: vaccinia inhibition (mCherry reporter); Vaccinia virus mCherry reporter infection, fluorescence; Potency, µM (titrated, usually from 36.5 µM), for inactives: at the highest dose activity change, negative = inhibition, hits mostly inhibitors; actives 0.63% (n = 310,000); AID 720579; calls by dose curve; tested in A549 cells; also: potency is read from the fitted curve at half-maximal effect; nearly all actives have a fitted effect of over 35% in size
# HCV inhibitor: inhibitors of hepatitis C virus infection; actives 3.4% (n = 340,000); Potency, µM (top dose mostly 41.8 µM), for the others: at the highest dose activity change, negative = inhibition, usual class: inhibitors; AID 651820; Huh7.5.1 HCVcc-Cre infection, luciferase reporter, 44 h; active = well fitted inhibition curve with a large enough effect; inconclusive = small, poorly fitted or top-dose-only effect, or another doubt; inactive = no such curve, though single readings can be large or run the other way; also: potency is read from the fitted curve at half-maximal effect
#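 Compounds are dispensed onto cells plated 4 h earlier at 1,000 per well, with HCVcc-Cre virus (about 0.5 moi) added next. Following 44 h of culture, luminescent signal is measured for 15 sec after 15 min with substrate at room temperature.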
# HCMV inh: blocks human cytomegalovirus replication. actives 4.5% (n = 410,000). activity change, negative = inhibition, % at 57.5 µM. HFF cells, HCMV-luciferase reporter, 72 h; hits give low values; in the data active = activity change below about -60%; inconclusive = no clear call, values can overlap the other calls; inactive = above about -39%
#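 Steps: HFFs plated, 16 h 37C; compounds added; HCMV-luciferase added to MOI 1 PFU/cell; 72 h 37C; OneGlo reagent, 5 min room temperature; luminescence read, normalized to controls.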
# Active calls of the source: *; i = inactive; ? = inconclusive; · = not tested or not shown; ! = a repeat was not active; [ ] = remark or other dose. % is scaled to controls: 0 for no effect and ±100 for the full control effect.
SMILES,Vaccinia Venus,FMDV inh,Vaccinia mCherry,HCV inhibitor,HCMV inh
O=C(O)c1cc(O)c2c(c1)[C@H]([C@H]1c3cc(C(=O)O)cc(O)c3C(=O)c3c(O[C@@H]4O[C@H](CO)[C@@H](O)[C@H](O)[C@H]4O)cccc31)c1cccc(OC3O[C@H](CO)[C@@H](O)[C@H](O)[C@H]3O)c1C2=O (some centres not stated),-14%,?,i,0.35µM*!,-101*
CC(C)(O)C1C2OC(=O)C1C1(O)CC3OC34C(=O)OC2C14C (configuration not stated),-6%,-21%,-13%,18%,-76*
COc1ccc(N2C(=O)C(CC(=O)Nc3ccc(F)cc3)N(CCC3=CCCCC3)C2=O)cc1 (configuration not stated),-16%,-26%,i,·,-16
COC(=O)N1C(=O)[C@@](c2ccccc2)(C2CCCC2)N1C(=O)OC,?,20µM*,?,29%,39
Cc1cc2oc(C(=O)Nc3nc(-c4ccccc4)ns3)c(C)c2cc1Cl,-18%,-28%,-13%,·,-14
O=C(NCCCNc1ccnc2cc(Cl)ccc12)c1ccccc1F,·,-29%,·,10µM*,-34
O=C(Nc1ccc(F)c(F)c1)c1cnn2c1NC(=C1CC1)C=C2C(F)(F)F,-18%,·,-19%,·,·
CN1CCN(c2ccc(Cl)cc2NC(=O)c2cc(=O)[nH]c3ccccc23)CC1,·,0%,·,-25%,-98*
NS(=O)(=O)c1ccc(N=Nc2c(O)ccc3ccccc23)cc1,-10%,24%,i,-20%,-24
O=[N+]([O-])c1cc(S(=O)(=O)N2CCCCCC2)ccc1F,14µM*,?,?,?,-97*
Cc1ccc2c(Sc3ccccc3)c(C(=O)NCc3ccccc3F)[nH]c2c1,-13%,36%,-17%,·,-18
Cn1c(NCCCN2CCOCC2)nc2c1c(=O)n(Cc1ccc(Cl)cc1Cl)c(=O)n2C,·,?,·,11µM*,?
Cc1ccnc2nc(C(=O)OCC(=O)Nc3ccc4c(c3)OCCO4)nn12,-13%,7%,0%,6%,-8
CC(=O)c1ccc(N2CCN(S(=O)(=O)c3ccc4c5c3CC(=O)N5CC(C)S4)CC2)cc1 (configuration not stated),·,14µM*,·,?,·
CCC(=O)c1ccc(OCC(=O)N2CCN(CC(=O)Nc3ccccc3C(F)(F)F)CC2)cc1,-9%,-8%,i,13µM*,?
Cc1sc2c(c1C)c(=O)n(-c1ccc(Cl)cc1)c(=O)n2CC(=O)c1ccccc1,1%,-22%,1%,·,-5
CCN(CC)C(=O)c1ccc(NC(=O)c2ccc(N3CCCC3=O)cc2)cc1,·,-3%,·,5%,9
O=C(c1cc2c(s1)-c1ccccc1S(=O)(=O)C2)N1CCCC1,-6%,-1%,-9%,1%,-40
O=[N+]([O-])c1cc2c(cc1/C=N/Nc1nc(Nc3ccccc3)nc(N3CCCCC3)n1)OCO2,·,-4%,·,?,-75*
COc1cccc(CNC(=O)c2ccc3nc(-c4ccccc4)c(-c4ccccc4)nc3c2)c1OC,-17%,-14%,-22%,·,5
Oc1ccccc1C1C=C(c2ccc3c(c2)OCO3)NC(c2ccc(Br)cc2)N1 (configuration not stated),0%,·,i,·,·
CN(Cc1ccc(Cl)s1)C(=O)CN1C(=O)N(C)C2(CCCCC2)C1=O,-14%,9%,-12%,7%,-5
COc1ccc(C2c3ccc4ccccc4c3Oc3ncn(CCN4CCOCC4)c(=N)c32)cc1OC (configuration not stated),·,-2%,·,?,38
CCCCN(CCCC)c1ccc(Cn2ccc3ccccc32)cc1,18%,·,13%,·,·
Cc1ccc(S(=O)(=O)CCSC(=N)N)cc1,?,?,?,10µM*,-40
SMILES,Vaccinia Venus,FMDV inh,Vaccinia mCherry,HCV inhibitor,HCMV inh
O=C(CSc1nc2ccccc2c(=O)n1CCCN1CCOCC1)c1c[nH]c2ccccc12,-16%,-1%,-17%,14µM*,?
CC(=CC(=O)c1ccccc1)c1ccccc1,0%,42%,-3%,9%,-13
CCN1CCS/C1=C/C=C/C1=[N+](CC)CCS1,?,?,-21%,·,·
Cn1c(NCC(O)c2ccccc2)nc2c1c(=O)n(Cc1ccc(Cl)c(Cl)c1)c(=O)n2C (configuration not stated),10µM*,14µM*,·,?,?
CC(=O)O[C@H]1C(=O)[C@@]2(C)[C@H]([C@H](OC(=O)c3ccccc3)[C@]3(O)C[C@H](OC(=O)[C@H](O)[C@@H](NC(=O)c4ccccc4)c4ccccc4)C(C)=C1C3(C)C)[C@]1(OC(C)=O)CO[C@@H]1C[C@@H]2O,?,?,?,?,-70*
C/C(CC(=O)Nc1ccc(Cl)c(C(F)(F)F)c1)=N\NC(N)=S,?,-17%,18µM*,6.3µM*,-27
CCOC(=O)N1C(=O)[C@@](CC)(c2ccccc2)N1C(=O)OCC,?,35µM*,?,-11%[8.37 µM],-10
CCC1(O)C(=O)OCc2c1cc1n(c2=O)Cc2cc3c(N)cccc3nc2-1 (configuration not stated),?,1%,-27%,?,-98*
CCOc1ccc(CC(=O)Nc2c(C(=O)c3ccc(Cl)cc3)oc3ccccc23)cc1OCC,-14%,?,-6%,·,-23
Cc1cc2nnc(SCC(=O)Nc3ccc(F)c(Cl)c3)n2c2ccccc12,-5%,14%,-5%,·,0
CCN1CCS/C1=C\C=C\C1=[N+](CC)CCS1,·,?,·,6.3µM*,-104*
O=C(/C=C/c1cccs1)Nc1ccc(N2CCOCC2)c(S(=O)(=O)Nc2ccccc2Cl)c1,-16%,84%,-28%,?,-78*
C#CCN(C[C@@H]1[C@@H](OC(=O)NCc2ccco2)[C@@H](OC(=O)NCc2ccco2)Cn2c(=O)n(CCCCCC)c(=O)n21)S(=O)(=O)c1ccc(C)cc1,-25%,28µM*,-19%,·,-74*
COc1ccc(NC(=O)C(C)(C)Oc2ccc(Cl)cc2)cn1,1%,-24%,-7%,-21%,-35
COc1ccc(OC)c(NC(=O)c2cc(-c3cc(Cl)ccc3O)n[nH]2)c1,·,-48%,·,7.1µM*,?
CN1CCN(CC(=O)Nc2c(C(=O)c3ccccc3)oc3ccccc23)CC1,-23%,-27%,13%,11µM*,?
COc1ccc(C(=O)OCCc2sc[n+](CC(=O)c3ccccc3)c2C)cc1,-11%,-16%,-6%,?,?
Cc1cccc(N2CCN(C(=O)C3CCC(=O)N(C4CC4)C3)CC2)c1C (configuration not stated),0%[7.34 µM],-4%,i[7.34 µM],14%,0
Cc1cccc(NC(=O)c2ccccc2-c2ccccc2)c1,-12%,-18%,-12%,-6%,-104*
CCCCCC(=O)N1C[C@H](O)[C@@H](n2cc(-c3ccc(F)cc3)nn2)C[C@@H]1c1ccc(OC)cc1,-19%,?,-24%,·,-3
C[C@H](O)C#Cc1cnc2c(c1)C(=O)N([C@H](C)CO)C[C@@H](C)[C@@H](CN(C)Cc1ccc(-c3ccccc3)cc1)O2,?,-17%,?,·,-71*
CCN=c1sc2ccccc2n1CC(O)COc1ccccc1 (configuration not stated),-27%,?,·,13µM*,?
O=C(Nc1ccc(N2CCOCC2)c(S(=O)(=O)Nc2ccccc2Cl)c1)c1ccc(F)cc1,-21%,24%,-12%,10µM*,29
N#C/C(=C/c1ccc(Sc2nc3ccccc3[nH]2)o1)c1cccc(Br)c1,?,?,20µM*,8.9µM*,-85*
CCn1ccnc1CN1CCCC(C(=O)c2cc(C)c(OC)c(C)c2)C1 (configuration not stated),·,-29%,·,?,-32
C=CCn1c(SCCC)nc2ccccc2c1=O,7%,·,-24%,·,·
